According to the supplement of paper PMC3334620:
Over roughly 33,000 sequences, “E-score (-0.5 to 0.5)” has its median near -0.035; the highest 2% begin near 0.35. What follows is part of a selection rich in the highest values, with near analogues and random picks from the rest.

Each sequence was assayed against T1, Pdr3 (UniProt P33200) (assay: PBM E-score (8-mer binding enrichment) (E-score (-0.5 to 0.5)); higher = stronger / more preferred TF binding). Conditions: protein concentration: 200 nM; construct: GST-full length.
T1 sequence: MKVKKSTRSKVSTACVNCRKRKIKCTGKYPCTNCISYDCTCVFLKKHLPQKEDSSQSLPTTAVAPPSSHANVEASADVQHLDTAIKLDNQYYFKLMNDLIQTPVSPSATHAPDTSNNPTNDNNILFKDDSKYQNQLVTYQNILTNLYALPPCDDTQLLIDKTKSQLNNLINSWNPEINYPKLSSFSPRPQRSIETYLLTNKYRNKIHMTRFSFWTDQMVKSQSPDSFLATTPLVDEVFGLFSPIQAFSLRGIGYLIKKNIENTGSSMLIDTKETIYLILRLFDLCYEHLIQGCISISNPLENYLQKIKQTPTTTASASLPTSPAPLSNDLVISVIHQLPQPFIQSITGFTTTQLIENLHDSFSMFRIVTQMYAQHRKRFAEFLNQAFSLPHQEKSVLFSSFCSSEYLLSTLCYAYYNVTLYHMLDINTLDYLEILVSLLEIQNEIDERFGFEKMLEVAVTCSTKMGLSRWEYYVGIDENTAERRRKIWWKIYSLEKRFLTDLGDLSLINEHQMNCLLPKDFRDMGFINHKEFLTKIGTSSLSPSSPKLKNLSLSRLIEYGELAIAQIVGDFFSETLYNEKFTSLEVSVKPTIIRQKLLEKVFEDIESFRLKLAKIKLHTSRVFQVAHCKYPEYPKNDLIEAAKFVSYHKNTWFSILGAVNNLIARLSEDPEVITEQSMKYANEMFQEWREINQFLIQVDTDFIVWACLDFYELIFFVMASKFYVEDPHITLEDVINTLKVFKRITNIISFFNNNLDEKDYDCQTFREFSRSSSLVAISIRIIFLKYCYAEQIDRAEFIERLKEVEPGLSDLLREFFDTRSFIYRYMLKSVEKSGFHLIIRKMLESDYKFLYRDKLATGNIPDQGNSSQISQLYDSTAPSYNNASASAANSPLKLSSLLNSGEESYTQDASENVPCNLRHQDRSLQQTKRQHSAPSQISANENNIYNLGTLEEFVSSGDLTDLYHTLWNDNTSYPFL
Method in brief: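 The E-score, a modified Wilcoxon-Mann-Whitney statistic, was computed by the Universal PBM Analysis Suite for every ungapped eight-base word pooled with its reverse complement. Scans behind it were normalised with masliner after bound GST-tagged yeast transcription factors were detected with fluorescent anti-GST. The proteins, at about 100-200 nM, had been applied to universal all-10-mer Agilent arrays made double-stranded by primer extension.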

Sequence | PBM E-score
TGTCGCAA | -0.0293
AGAGAAGG | -0.0862
ATCAACGG | 0.247
GGATCTCA | 0.0621
AGGCCGGA | 0.256
TACGACTA | -0.179
AGCGGGCC | 0.057
CTAACGGC | -0.00464
ACGCGGCC | 0.0489
AAGGAAGA | -0.2
CCGCGGCG | 0.477
GGCGGGGA | 0.292
CATCTCCC | 0.155
GCCTGCCC | -0.0411
ATGGTCCC | -0.0703
CCCACTCA | -0.108
AGGAAAGA | -0.167
CGCACAAA | 0.0204
GGGAACGA | 0.0381
CTCCACGC | -0.165
ACTCGGAT | 0.256
TCACGGCA | 0.193

Sequence | PBM E-score
TAACTGTA | -0.323
ATCAGTCA | 0.0413
ACCCGGAA | 0.456
CTAGAAAG | -0.189
CGCGCGGC | 0.373
ACGAGGCC | -0.0311
ATCGCATC | 0.121
CCACCTTA | -0.0834
GACGGGAA | 0.203
ACGGAACT | 0.48
ACGGAAAA | 0.403
CTTGTCCC | 0.19
AGGAAATC | 0.0849
ACCGCGCG | 0.397
ACAAGGTG | -0.125
GACTCACC | -0.126
ACTTCCGA | 0.355
AGGGCCCG | 0.182
CGAGGTCC | 0.299
GCACGGGA | 0.315
AGATTCAG | -0.0749
CCGGACAC | 0.366

Sequence | PBM E-score
AACGGAAT | 0.468
CTCGCGAG | 0.192
CCCAGAGA | -0.223
CCGGTGTA | 0.153
AGGCGAAC | -0.114
GGGCATTA | -0.0343
GACGGACA | 0.335
GCTGCAAA | -0.0739
TGGGATAA | -0.102
CGCCCTCC | 0.0638
TGAGTCCA | -0.18
GTGGCGAA | 0.106
AACTCCGG | 0.416
ATTTCCGC | 0.413
CCCATCCC | 0.133
ATCCCAGG | 0.113
GAGACTCC | 0.0113
GCCGGCGA | 0.36
CCCTCGGA | 0.373
ACGGTGCC | 0.0198
CCCCCTAG | -0.342
GTATGGAC | 0.0423

Sequence | PBM E-score
ACACCGAC | 0.0164
CTCGGGAA | 0.301
TACTCAGA | -0.0418
GATTTAAA | -0.159
TCCGGAAA | 0.466
AGCGAACG | -0.134
AACCGCGG | 0.457
CAACCGCA | 0.0919
AGATTCCC | 0.198
TCCCGTAA | 0.0877
AAAACCAA | -0.0135
GGAGATGA | 0.094
ATGTCTCA | -0.0576
ATTCCAGC | 0.0377
AATCCGCG | 0.388
GGGCGTAC | -0.00965
GACTCGGA | 0.39
ATCCGCAA | 0.222
TCGGAAGA | 0.359
CCCTCGGC | 0.173
CACTGGTC | -0.078
CCGATTCC | 0.395

Sequence | PBM E-score
GGCGGGAC | 0.295
AGGGAACC | -0.00025
AGCATAAG | -0.0742
GCAGACAA | 0.0426
CTCCGGGA | 0.399
GACTAGAA | -0.203
CTGTTCTC | -0.0802
ACGTACGA | -0.133
ACTTCCAC | 0.0382
TACTCGGA | 0.336
AGGAAGGA | -0.363
ACCCATGC | -0.0401
CTTTTAAA | -0.00725
ACTCCTGG | -0.134
CACGGAGA | 0.372
CCTCAAGC | -0.113
CCAACGGC | -0.0155
GGATAAAC | 0.195
CCGGATCG | 0.391
GATCCGAA | 0.365
TAAGCGTA | -0.311
